aSyn 5UTR inh = MLPCN primary screen, SNCA 5' untranslated region; alpha-synuclein 5'UTR reporter, inhibitor activity; inhibition, % (tested at 7.5 µM); 300,000 tested, 0.82% active; AID 1813, 2009; in the data active means inhibition above about 60%;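 further: H4 neuroglioblastoma cells stably carrying SNCA 5'UTR luciferase fusion; 0% = DMSO wells and 100% = positive control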
TROY signal inh = inhibitors of TROY-driven NF-kB signaling, primary screen, Q293 LMP1-TROYcd cells, NF-kB luciferase, uHTS; inhibition, % at 10 µM; Q293 LMP1-TROYcd NF-kB luciferase reporter, 4 h; 360,000 tested, 0.98% active;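 active means compounds whose plate-normalised and pattern-corrected inhibition of the luciferase reporter signal at the single screening dose is 50% or more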
HIF-2a inh = HIF-2a reporter inhibitors, primary screen, luminescence, 786-0 RCC cells; inhibition, % at 18.8 µM; AID 624352, 2012; 786-0 RCC cells HIF-2a reporter, luciferase luminescence, overnight; 360,000 tested, 0.72% active;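 active means inhibition of the luminescence signal of 40% or more relative to plate controls, in a single-dose primary screen at 18.75 µM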
TWEAK-Fn14 inh = inhibitors of TWEAK-Fn14 signaling, primary screen, luciferase reporter cells, uHTS. AID 1159606, 2016. TWEAK-stimulated Fn14 reporter cells, luciferase luminescence, 8 h. 360,000 tested, 2% active. inhibition, % at 10 µM; in the data active means inhibition above about 50%
HSP90 refold inh = HSP90 inhibitors, primary screen, cell lysate, luminescence | inhibition, % at 5.6 µM | Heat shock protein HSP 90 (rabbit reticulocyte lysate; luciferase refolding) | AID 1789, 2009 | 290,000 tested, 0.91% active | Rabbit reticulocyte lysate, luciferase refolding luminescence, 3 h;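 active means inhibition above the screen-wide mean plus 3 SD, computed separately per campaign, cut at about 16% in these data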;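 further: 0% = DMSO wells and 100% = 60 µM geldanamycin wells; inhibitors lower the luminescence because luciferase stays unfolded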
C8 TRAIL sens = viability loss with TRAIL in NB7+C8 cells, primary screen, TRAIL sensitizer project, cell-based, ATPlite luminescence; 360,000 tested, 1% active; inhibition (viability loss, TRAIL sensitization), % at 10 µM; AID 624354, 2012;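 active means compounds causing at least 50% loss of cell viability in the single-dose screen, relative to plate controls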
* hit, by the source's call; . = not tested or not shown. Rows were chosen to be rich in hits. Some 3.9% of all compounds tested hit in one or more screens of this group.

SMILES	aSyn 5UTR inh	TROY signal inh	HIF-2a inh	TWEAK-Fn14 inh	HSP90 refold inh	C8 TRAIL sens
CCOC(=O)Cn1c(COc2ccccc2OC)[n+](C)c2ccccc21	-1	-14	16	-12	.	9
CCc1ccccc1OCCCN1CCCC1	5	-3	20	59*	-1	-9
Cc1c(C(=O)N2CCN(c3ccc(F)cc3)CC2)sc2ncnc(N3CCN(c4ccccn4)CC3)c12	22	53*	6	60*	1	17
COC(=O)C(C)N1C(=O)S/C(=C\c2cc(C)n(-c3ccccn3)c2C)C1=O (configuration not stated)	-60	-12	-116	25	13	60*
Cc1ccccc1N(CC(=O)NCc1ccco1)C(=O)CCC(=O)Nc1nccs1	3	-9	-4	81*	2	1
Nc1c(S(=O)(=O)c2cccs2)c2nc3ccccc3nc2n1/N=C/c1cccc(O)c1	23	35	40*	81*	-1	20
c1ccc(-c2noc(-c3cccc4ccccc34)n2)nc1	32	20	-43	77*	11	53*
CCc1ccc(C(O)c2ncc(-c3cccc(F)c3)[nH]2)cc1 (configuration not stated)	.	-21	-88	0	.	-4
O=C(CCl)Nc1ccc(Oc2cnc3ccccc3n2)cc1	-53	-13	-58	24	3	93*
CCN(CC)c1ccc(N)cc1	.	5	-33	-8	.	60*
CCC(CC)C(=O)N(C)c1c(C)nc2c(OCc3ccc(Cl)cc3)cccn12	.	1	1	9	.	4
COc1cccc(N(CC(=O)Nc2ccc3c(c2)OCO3)S(=O)(=O)c2ccccc2)c1	11	-19	-12	3	-1	-4
CCOC(=O)C1=CCN(S(=O)(=O)c2ccccc2F)C1c1ccc(Cl)cc1 (configuration not stated)	.	2	11	9	.	6
CCCCCC(=O)N1C[C@H](n2cc(COC(=O)c3ccccc3)nn2)[C@@H](O)C[C@@H]1c1ccc(Cl)cc1	.	14	0	43	.	58*
CC(NC1CCCC1)c1ccccc1 (configuration not stated)	3	76*	14	16	-1	-4
Brc1ccc(-c2ccc(/C=N/Nc3nc4ccccc4[nH]3)o2)cc1	-227	-24	-290	-6	-1	52*
O=C(N/N=C\c1ccc(CNS(=O)(=O)c2ccc(Cl)cc2)o1)C(=O)Nc1ccc(Oc2ccccc2)cc1	.	-5	2	-58	2	54*
CC1(C(=O)NS(=O)(=O)c2ccc(Br)cc2)CCN1C(=O)C1CCCCC1 (configuration not stated)	.	5	10	-7	.	-26
COc1ccc(OC)c(CN2C(=O)CSCC2(C)C(=O)NCc2ccccc2)c1 (configuration not stated)	.	.	7	.	.	-14
CC(C(=O)NC1CCCC1)n1c(-c2ccccn2)nc2ccccc21 (configuration not stated)	.	.	1	.	.	-24
CC(=O)NCCc1ccc(S(=O)(=O)Nc2ccc3c(c2)OCCO3)cc1	0	43	12	55*	.	-8
COc1cc(/C=N/Nc2nc(C)cc(C)n2)ccc1OC(=O)c1ccco1	-10	0	-21	10	-3	16
Cc1nn(Cc2ccc(Cl)cc2)c(C)c1NC(=O)c1noc2c1CCc1ccccc1-2	20	57*	-10	69*	2	12
CCOc1ccc(N=Nc2ccc(O)c3ncccc23)cc1	18	-9	7	-52	3	29
COC(=O)[C@H](NC(=O)c1cc([C@@H](NC(=O)OC(C)(C)C)C(C)C)sc1N)C(C)C	.	.	14	.	.	5
SMILES	aSyn 5UTR inh	TROY signal inh	HIF-2a inh	TWEAK-Fn14 inh	HSP90 refold inh	C8 TRAIL sens
O=NN(C(=O)NCc1cccnc1)C1CCCCC1	.	58*	1	4	.	-3
O=C1CCCC/C1=C/Nc1cccc(C(F)(F)F)c1	-32	-11	-59	-11	-2	2
CCNC(=O)C1(C)CCN(C(=O)c2cccc(Cl)c2)C1 (configuration not stated)	.	4	10	16	.	5
COc1cccc(/C=C/C(=O)Nc2ccc3c(c2)OCCO3)c1OC	-23	8	-103	-25	21*	80*
CC1CCCN(c2ncnc3c2cnn3-c2ccc(Cl)cc2)C1 (configuration not stated)	98*	89*	82*	104*	.	87*
O=c1[nH][nH]c2c1[C@H](c1ccc(F)cc1)O[C@H](CCC(F)(F)F)C2	.	6	9	12	.	-19
Cn1ncc2c(=S)[nH]c(=S)[nH]c21	.	-4	7	2	.	-9
O=C(OCc1nc2ccc(Cl)cc2n1CCO)c1ccc(O)cc1	-17	77*	-34	67*	0	-12
N/C(=N\OC(=O)c1cccc(Br)c1)c1ccc([N+](=O)[O-])cc1	-31	-19	-78	-25	4	-15
OCCCNc1ncnc2sc3c(c12)CCN(Cc1ccccc1)C3	3	36	5	69*	4	-7
Cc1cc(C(=O)COC(=O)c2ccc(O)cc2)c(C)n1CC(F)(F)F	.	1	-188	11	.	3
O=C(COC(=O)c1cc[n+]([O-])cc1)Nc1cccc(F)c1	.	0	2	13	.	-5
COc1ccc2ccccc2c1C=NN1CCCCC1	.	22	-17	-19	.	-8
CC(=O)Nc1ccc(/C(C)=N\NC(=O)c2ccc(-c3ccccc3)cc2)cc1	96*	.	.	.	0	.
Cc1ccc2c(c1)N(CCCC(=O)NCCCN1CCCCC1)C(=O)CO2	8	-7	4	64*	-4	-2
CCC(CO)Nc1ncnc2c1cnn2-c1ccc(Cl)cc1 (configuration not stated)	-6	73*	-111	68*	27*	30
Nc1nc(N)c2cc(S(=O)(=O)c3cccc(C(F)(F)F)c3)ccc2n1	.	22	29	18	.	73*
CC(C)c1nnc(NC(=O)CS(=O)(=O)Cc2ccccc2)s1	-11	-9	10	16	0	-10
Cc1ccc(C(C)C)c(OCc2ccc(C(=O)N/N=C/c3ccc(O)cc3O)cc2)c1	96*	-7	71*	27	6	40
CCc1nc2c(OCCOc3ccc(F)cc3)cccn2c1N(C)C(=O)c1ccco1	.	-12	15	-2	.	-11
O=C(c1n[nH]c(=O)c2ccccc12)N1CCN(Cc2ccc3c(c2)OCO3)CC1	7	6	14	2	6	-10

Screens (PubChem)
